Test results published in PubChem BioAssay AID488969 (Vanderbilt High Throughput Screening Facility, 2010).
In all, about 110,000 compounds were measured (“z-score”: median about -0.1, highest 2% from about 2 on). This is one part of a sample in which the highest values are shown more often than they occur. Calls of active or inactive are those of the source.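 How the source made its calls: active means z-score in the third read window above 3 or below -3; inactive means the rest.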

The molecules below were run against Metabotropic glutamate receptor 8 (Rattus norvegicus) (UniProt P70579) (assay: mGluR8 Gi/Go-coupled signaling modulation – cell-based, rat, thallium flux, HTS, primary screen (AID 488969)). Conditions: HEK293 rat mGluR8, GIRK (G protein-gated inwardly rectifying potassium channel) thallium flux, FluoZin2; at 10 µM; stronger effect = higher value; submaximal glutamate (EC20) added with thallium.
Chain of Metabotropic glutamate receptor 8 (Rattus norvegicus) (P70579 whole entry, looked up): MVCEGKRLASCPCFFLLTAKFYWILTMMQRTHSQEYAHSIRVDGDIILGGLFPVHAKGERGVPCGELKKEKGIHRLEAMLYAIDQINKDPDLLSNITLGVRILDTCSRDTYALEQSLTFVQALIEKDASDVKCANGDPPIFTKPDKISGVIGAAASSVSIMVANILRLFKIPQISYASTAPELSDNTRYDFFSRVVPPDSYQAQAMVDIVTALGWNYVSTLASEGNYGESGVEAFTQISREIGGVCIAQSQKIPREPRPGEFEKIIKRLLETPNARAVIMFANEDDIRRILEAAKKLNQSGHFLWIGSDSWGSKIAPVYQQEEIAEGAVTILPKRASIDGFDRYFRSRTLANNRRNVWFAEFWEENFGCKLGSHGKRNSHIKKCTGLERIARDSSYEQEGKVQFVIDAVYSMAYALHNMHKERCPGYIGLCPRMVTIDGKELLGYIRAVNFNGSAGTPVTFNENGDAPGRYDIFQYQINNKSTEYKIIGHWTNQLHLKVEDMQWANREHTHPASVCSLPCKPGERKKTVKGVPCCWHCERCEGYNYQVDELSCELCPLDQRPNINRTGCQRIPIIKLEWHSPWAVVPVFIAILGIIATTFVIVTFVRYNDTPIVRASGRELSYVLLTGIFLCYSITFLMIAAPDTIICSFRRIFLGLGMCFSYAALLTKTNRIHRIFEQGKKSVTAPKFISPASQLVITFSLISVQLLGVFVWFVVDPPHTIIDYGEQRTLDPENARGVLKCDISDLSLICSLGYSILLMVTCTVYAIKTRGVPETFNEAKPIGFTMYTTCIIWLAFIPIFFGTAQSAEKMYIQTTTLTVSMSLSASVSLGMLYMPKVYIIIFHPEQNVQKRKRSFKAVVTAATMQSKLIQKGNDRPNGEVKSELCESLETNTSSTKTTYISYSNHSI

SMILES	z-score
O=C1CS/C(=N\c2ccccn2)N1C1CCCCC1	-0.393
C/C(=N\NC(=O)c1c(Cl)c(C)nn1C)c1cccc(NC(=O)COc2ccccc2)c1	-0.103
O=C(CN(Cc1ccc(F)cc1)C(=O)c1ccco1)NCc1ccc(F)cc1	-1.36
CC(=O)c1c(C)nn(C(C)CC(=O)O)c1C (stereo unspecified)	-0.0267
NS(=O)(=O)c1ccc(CCNC(=S)Nc2ccccc2)cc1	-0.217
O=c1[nH]c(CN2CCc3ccccc3C2)nc2ccccc12	0.446
CCCN(C(=O)CSc1cc(-c2ccccc2)c2ccc(OC)cc2n1)C1CCS(=O)(=O)C1 (stereo unspecified)	-0.403
COc1nc(-c2ccccc2)cc(-c2ccc(OC)c(OC)c2)n1	-0.612
Cc1ccc(C(=O)O)cc1S(=O)(=O)N1CCC(C(=O)O)CC1	0.299
CCOC(=O)c1c(C)n(C)c2ccc(O)c(CN(CC)CC)c12	-2.05
C=CCNC(=S)N1CCN(c2ccc([N+](=O)[O-])cc2)CC1	2.09
O=C(NC(=S)N(CCCCO)C1CCCCC1)c1sc2ccccc2c1Cl	9.88 (active)
O=C(NCC(=O)N1CCN(c2ncccn2)CC1)c1cccs1	0.235
Cc1nnc(SCc2ccc(F)cc2Cl)s1	-0.295
O=C(Nc1nc2c(Cl)cccc2s1)c1ccc(Br)o1	0.452
O=C(CSc1nc(-c2ccccc2)cc(=O)[nH]1)N1CCc2ccccc21	9.86 (active)
Cc1ccc(S(=O)(=O)NCCSCc2ccccc2)cc1	-0.24
COc1ccc2[nH]c3c(Cl)ncnc3c2c1	-0.502
CSc1nnc(Nc2ccccc2C)s1	-0.0316
Cc1ccc(C(=O)C2C(c3cccs3)NC(=O)NC2(O)C(F)(F)F)cc1 (stereo unspecified)	2.58
O=C1NC(=S)S/C1=C/c1ccc(N2CCOCC2)o1	0.253
Cc1nc2c(-c3ccccc3)c(C)nn2c(C)c1CCC(=O)O	0.235
Cc1sc(NC(=O)c2cc(-c3ccc(Cl)cc3)nc3ccccc23)c(C(N)=O)c1C	-0.126

SMILES	z-score
O=C(NC(=S)NNC(=O)c1cccs1)c1ccco1	1.08
CCN(CC)S(=O)(=O)c1cc(NC(=O)Cn2cnc3ccccc3c2=O)ccc1C	3.32 (active)
O=c1c2cc(Cl)ccc2[nH]c(=S)n1Cc1ccccn1	1.21
CCCCN(CCCC)S(=O)(=O)c1ccc(NC(=O)c2cccs2)cc1	0.572
Cc1ccnc2nc(C(=O)Nc3ccc(N4CCOCC4)cc3)nn12	0.0976
CCOC(=O)c1cnn2c(C)cc(-c3ccccc3)nc12	2.74
O=C(C1CCN(S(=O)(=O)c2cccnc2)CC1)N1CCCCC1	0.487
Cc1cc(C)c(C)c(OCCCn2ccnc2)c1	-0.369
O=C(NCc1cccs1)c1cccnc1C(=O)O	5.74 (active)
CC(=NCCCN(C)C)C1=C(O)c2ccccc2C1=O	0.45
O=C(Oc1ccc(Cl)c2cccnc12)c1cccc([N+](=O)[O-])c1	0.0891
O=C(O)C1C2C=CC(C2)C1C(=O)NC1CCN(Cc2ccccc2)CC1 (stereo unspecified)	0.581
CCN(CC)CCNC(=O)c1ccc2c(=O)n(C3CCCC3)c(=S)[nH]c2c1	0.125
Cc1cc(C)c2nc(NC(=O)c3cc(C)on3)sc2c1	12 (active)
OCCNCCCOc1ccc(Cl)cc1Br	0.496
Cc1ccc(Nc2ccc(S(=O)(=O)N3CCOCC3)cc2[N+](=O)[O-])c(C)c1	1.29
CC1CCN(CCn2c(=S)[nH]c3ncccc3c2=O)CC1	4.47 (active)
Cc1cc2c(cc1C)NC1(C(=O)Nc3ccccc31)C1=C(CC(C)(C)CC1=O)N2 (stereo unspecified)	0.0524
CC(=O)c1ccc(OCC(O)CN2CCCC(C)C2)cc1 (stereo unspecified)	-0.0491
Cc1cccc(C)c1NC1=NC(=S)N(c2ccc(N(C)C)cc2)C1(C)C	1.87
CCN1C(=O)C2C(C1=O)N1C(c3ccccc3)C3C(=O)N(CC)C(=O)C3N1C2c1ccccc1 (stereo unspecified)	0.0538
CCc1ccc2c(c1)C(=O)c1ccccc1C2=O	-0.389
O=C(O)c1ccc(CNCc2ccc(Cl)cc2Cl)cc1	-0.14

SMILES	z-score
CC(C)c1nc(NCCN2CCOCC2)c(C#N)c2c1COC(C)(C)C2	-0.502
Cc1nc2cc(NC(=O)N3c4ccccc4CC3C)ccc2n1C (stereo unspecified)	-0.544
CC1(C)CC(c2nc(-c3ccc(Cl)cc3)cs2)CCS1 (stereo unspecified)	0.117
CCCCCCCCCOC(=O)C[n+]1csc(CCO)c1C	0.0302
O=C(CCN1C(=O)c2ccccc2C1=O)Nc1sc2c(c1C(=O)NCC1CCCO1)CCC2 (stereo unspecified)	-0.294
CC(C)C(=O)OCC(=O)Nc1ccc(N=Nc2ccccc2)cc1	10.5 (active)
O=C(NNC(=O)c1sccc1-n1cccc1)c1cccc(Cl)c1	4.1 (active)
O=C(CSc1ccc(-c2ccc(F)cc2)nn1)N1CCN(c2ccccc2)CC1	-0.139
c1ccc2c(c1)CC1(CCCC1)n1nnnc1-2	-0.648
C=CCNC(=S)NNC(=O)c1ccccc1	-0.00102
Cn1c(Cc2csc(N)n2)nnc1SCC(=O)NCc1ccccc1	0.898
Cc1ccc(S(=O)(=O)N2CCCCC2)cc1NC(=O)COC(=O)C1CC2C=CC1C2 (stereo unspecified)	2.38
CCCC(=O)Nc1cc(-c2nnc(OC)c3ccccc23)ccc1N1CCCCC1	-0.148
O=C(CN1CCCC1)Nc1c2c(nc3ccccc13)N(Cc1ccccc1)CC2	1.74
O=C1CC(C(=O)Nc2ccccc2)C2(CCCCC2)O1 (stereo unspecified)	-0.333
CCOc1cc(-c2nc(-c3cc(OC)c(OC)c(OC)c3)no2)cc(OCC)c1OCC	0.87
COC(=O)c1cc2ccsc2n1Cc1cc(=O)n2ccccc2n1	-0.127
O=C(c1ccc(O)cc1)c1ccc(Cl)cc1	-0.563
CCOC(=O)C1=C(C)NC(=O)C(C(N)=O)C12CCCC2 (stereo unspecified)	-0.24
CSc1ccccc1C(=O)Nc1cccc(C(C)=O)c1	3.03 (active)
CCN1CCN(C(=O)c2cc3sccc3n2CC(=O)c2ccccc2)CC1	-0.119
COc1ccc(NC2=Nc3cccc4cccc2c34)cc1OC	4.9 (active)
CC(=O)Nc1ccc(C(=O)N2CCCC2)cc1	-0.0468

SMILES	z-score
COc1ccc(-n2nnnc2SCC(=O)N2CCOCC2)cc1	3.28 (active)
COc1ccc(CC(=O)Nc2cccc(-c3csc(C)n3)c2)cc1	1.88
CCOC(=O)c1c(-c2ccccc2)csc1NC(=O)C1CCCO1 (stereo unspecified)	-0.568
CCC(C(=O)OCC(=O)Nc1ccc(Cl)c(S(=O)(=O)N(C)C)c1)c1ccccc1 (stereo unspecified)	-2.23
Cn1cnnc1SC(C(=O)Nc1ccc(F)cc1)c1ccccc1 (stereo unspecified)	-0.0653
Cc1ccc(C(=O)N2CC(=O)Nc3ccc(F)cc3C2c2ccccc2)cc1[N+](=O)[O-] (stereo unspecified)	-0.229
C/C(=N\NC(=O)c1ccc(OC2CCCC2)cc1)c1ccc(C)s1	1.05
COC(=O)c1sccc1NC(=O)CSc1cc(Cl)ccc1Cl	-0.165
CC(/C=N/n1c(-c2ccc(Cl)cc2)n[nH]c1=S)=C\c1ccco1	6.09 (active)
CC12CN(C(=O)c3ccccc3)C3(C#N)CC1CCC23C (stereo unspecified)	0.729
COC(=O)C1=C(C)N(CCc2ccc(OC)cc2)C(=O)C1	2.28
Nc1nc(SCc2ccccc2)[nH]c(=O)c1-c1ccccc1	-0.741
Cc1ccc2oc(-c3cccc(NC(=O)c4cc(-n5cnnc5)ccc4Cl)c3)nc2c1	-0.0315
O=C(COC(=O)CCC1CCCC1)Nc1nc2c(F)c(F)c(F)cc2s1	2.48
O=C(c1ccc(Cl)cc1)C1CCN(C(=O)C2CC2)CC1	0.108
CCc1ccc(NCc2cc3c(C)nn(-c4ccccc4)c3[nH]c2=O)cc1	5.48 (active)
O=C(Nc1ccc(Cl)cc1)Nc1cccnc1	0.471
COc1ccc(NC(=O)/C=C/C(=O)O)cc1Cl	0.0641
O=C(OCc1nc2ccc(Cl)cc2n1CCO)c1ccc(O)cc1	-0.133
CCCOc1ccc(-c2csc(N)n2)cc1[N+](=O)[O-]	-0.349
Cn1c(=O)c2c(ncn2CC(=O)N/N=C/c2ccco2)n(C)c1=O	1.59
O=C(c1ccc(F)cc1)C1CCN(C(=S)Nc2ccccc2)CC1	-0.612
COc1ccc(Nc2nc(N3CCCCC3)nc3ccccc23)c(OC)c1	2.6

SMILES	z-score
CCOC(=O)c1cc2n(c1/N=C/N(C)C)-c1ccccc1C2=O	-0.437
COc1ccc2cc(C(=O)OC(C)C)sc(=O)c2c1OC	-0.229
Cc1nnc(NC(=O)CCSc2ccccc2)s1	2.67
Cc1ccccc1CCN(C(=O)Cn1nnc2ccccc21)C(C(=O)NC(C)(C)C)c1ccsc1 (stereo unspecified)	0.0716
O=C(CCn1nc(-c2ccccc2)c2ccccc2c1=O)NCC1CCCO1 (stereo unspecified)	-0.116
Cc1cccc(NC(=O)c2ccccc2Br)n1	0.0402
O=c1cc(N2CCc3ccccc32)[nH]c(=O)n1-c1ccc(Br)cc1	-0.058
CN(C)CC(O)COc1cccc(OCC(O)CN(C)C)c1 (stereo unspecified)	-0.132
O=C(Nc1cccnc1)c1cccs1	-0.52
CCC1CCCCN1C(=O)CSc1nc2c([nH]c3ccccc32)c(=O)n1C (stereo unspecified)	0.357
Cc1cc2n(n1)C(c1cn(-c3ccccc3)nc1C)Nc1ccccc1-2 (stereo unspecified)	-2.98
Cc1ccc2nc(-c3ccc(NC(=S)NC(=O)C(C)C)cc3)sc2c1	-0.127
O=C(/C=C/c1ccccc1)/C=C/c1ccccc1	-0.389
COc1cc(C(C)=O)ccc1COc1ccc(C(=O)OCC(=O)NC(C)(C)C)cc1OC	-0.573
Cc1noc(C)c1CSCC(=O)NC1=NCCS1	-0.333
CC(=O)c1c(C)[nH]c(C(=O)CSc2nnc(-c3ccccc3)o2)c1C	-0.229
CCOC(=O)C(C)n1cnc2c1c(=O)[nH]c(=O)n2C (stereo unspecified)	-0.374
CCS(=O)(=O)c1nc2ccccc2n1CC(=O)N1CCCCC1	0.849
CCOC(=O)c1sc(NC(=O)COC(=O)c2ccco2)nc1C	0.0458
